This is a sample that favours compounds with a hit; in the whole collection about 1.3% have one here.
LYPLA2 inh = LYPLA2 inhibitors, primary screen, counter-screen for PME1 inhibitor project, biochemical, fluorescence polarization, FP-Rh probe ABPP; inhibition, % at 5.9 µM; recombinant LYPLA2; Acyl-protein thioesterase 2 (Homo sapiens), O95372; 0.38% of 320,000 active;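 active = inhibition above the screen-wide mean plus 3 SD, limit set per campaign, cut at about 26% in these data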;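 also: 0% = LYPLA2 with DMSO and 100% = wells lacking LYPLA2 enzyme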
Fam108B counter = mouse Fam108B serine hydrolase inhibitors, primary screen, counter-screen for RBBP9 inhibitor project, biochemical, fluorescence polarization; recombinant Fam108B, FP-Rh probe fluorescence polarization; inhibition, % at 9.51 µM; 0.33% of 300,000 active; AID 1947, 2009;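 active = inhibition above the screen mean inhibition plus 3 SD, computed separately per campaign, cut at about 18% in these data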;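 also: inhibitors lower polarization as less probe binds the enzyme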
PREPL inh = PREPL enzyme inhibitors, primary screen, biochemical, fluorescence polarization | recombinant PREPL, fluorescence polarization activity-based probe | AID 2751, 2010 | inhibition, % at 5.96 µM | 0.68% of 320,000 active | Prolyl endopeptidase-like (Homo sapiens), Q4J6C6; in the data active = inhibition above about 43%;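 also: 0% = enzyme with DMSO and 100% = wells lacking enzyme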
PME-1 inh = PME-1 inhibitors via competitive probe labeling, primary screen, biochemical, fluorescence polarization, FP-Rh probe, HTS; 0.53% of 320,000 active; Protein phosphatase methylesterase 1 (Homo sapiens), Q9Y570; inhibition, % at 5.9 µM; recombinant PME-1;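 active = inhibition above the campaign mean of all compounds plus 3 SD, cut at about 26% in these data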;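 also: competitive labeling of PME-1 active site by serine hydrolase directed probe; 0% = PME-1 with DMSO and 100% = wells lacking PME-1 enzyme; inhibitors block probe labeling so polarization falls and inhibition rises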
Target sequence (Q9Y570 whole entry, looked up): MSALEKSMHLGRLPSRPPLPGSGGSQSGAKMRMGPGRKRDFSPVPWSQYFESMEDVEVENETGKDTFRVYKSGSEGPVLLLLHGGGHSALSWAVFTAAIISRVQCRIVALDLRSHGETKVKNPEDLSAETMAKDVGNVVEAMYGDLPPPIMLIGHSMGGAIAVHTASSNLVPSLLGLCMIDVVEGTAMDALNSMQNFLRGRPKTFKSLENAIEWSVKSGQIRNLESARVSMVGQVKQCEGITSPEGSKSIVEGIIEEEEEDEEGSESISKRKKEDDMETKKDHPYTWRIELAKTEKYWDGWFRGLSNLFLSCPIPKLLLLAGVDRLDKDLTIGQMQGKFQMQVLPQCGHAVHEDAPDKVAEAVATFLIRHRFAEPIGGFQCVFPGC
LYPLA1 counter = LYPLA1 inhibitors, primary screen, counter-screen for PME1 inhibitor project, biochemical, fluorescence polarization, FP-Rh probe ABPP. recombinant LYPLA1. 0.16% of 320,000 active. Acyl-protein thioesterase 1 (Homo sapiens), O75608. inhibition, % at 5.9 µM;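 active = inhibition above the mean of all tested compounds plus 3 SD, set per campaign, cut at about 14% in these data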;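 also: inhibitors block serine hydrolase probe labeling of LYPLA1 so polarization falls; 0% = enzyme with DMSO and 100% = wells lacking LYPLA1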
Target sequence (O75608 whole entry, looked up): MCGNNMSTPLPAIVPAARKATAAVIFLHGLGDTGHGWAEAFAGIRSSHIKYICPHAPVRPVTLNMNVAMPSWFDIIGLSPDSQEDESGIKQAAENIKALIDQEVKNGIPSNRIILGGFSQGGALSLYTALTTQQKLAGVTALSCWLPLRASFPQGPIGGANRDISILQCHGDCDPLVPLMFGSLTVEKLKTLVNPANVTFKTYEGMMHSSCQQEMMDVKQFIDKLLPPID
Fam108b confirm = mouse Fam108b serine hydrolase inhibitors, confirmation, counter-screen for RBBP9 inhibitor project, biochemical, fluorescence polarization, triplicate. shares compounds with Fam108B counter. recombinant Fam108b, FP-Rh probe fluorescence polarization. AID 1978, 2009. inhibition, % at 9.51 µM. 44% of 930 active;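 active = inhibition above a limit from the primary screen, the mean over all compounds plus 3 SD, cut at about 19% in these data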;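 also: 0% = median of active Fam108b wells and 100% = catalytically dead S170A mutant; inhibitors free the probe so polarization falls as inhibition rises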
Fam108b ABPP HTS = inhibition of mouse Fam108b by HTS hits, late-stage follow-up, biochemical, gel-based ABPP, soluble recombinant form. shares compounds with Fam108B counter. fluorophosphonate probe. inhibition, % at 20 µM. 44% of 260 active. AID 588649, 2011; in the data active = inhibition above about 40%
* marks the source's active call; other numbers are inactive results; . = not tested or not shown.

SMILES | LYPLA2 inh | Fam108B counter | PREPL inh | PME-1 inh | LYPLA1 counter | Fam108b confirm | others
Cc1ccc(N2C(=O)c3ccccc3C2=O)cc1 | -5.0 | -3.4 | 1.8 | -2.4 | 3.7 | .
O=C(CSc1nc(-c2ccco2)cc(C(F)(F)F)n1)NCCCN1CCOCC1 | 4.1 | -6.9 | 1.1 | -6.8 | -0.3 | .
O=C(CCC(=O)NCCCc1ccccc1)NCCCc1ccccc1 | 1.9 | 0.6 | 0.8 | 10.2 | -0.7 | .
O=C(c1ccc(S(=O)(=O)N2CCCCC2)cc1)N1CCCC(C(F)(F)F)C1 (configuration not stated) | 6.7 | 3.7 | -0.5 | 0.0 | 0.0 | .
Cc1ccccc1C(=O)N1CCC(C(=O)NN2C(=O)NC3(CCCCC3)C2=O)CC1 | -0.6 | . | 4.4 | -0.6 | -1.6 | .
COC(=O)N/N=C/c1cc(N=Nc2ccccc2Cl)ccc1O | -14.5 | 22.3* | 22.3 | -2.1 | -18.1 | -2.9
CC1CCN(C(=O)C2CCN(S(=O)(=O)c3ccc4c(c3)CC(C)N4C(=O)C3CC3)CC2)CC1 (configuration not stated) | 5.6 | -3.3 | 11.3 | -8.2 | 9.8 | .
CN(C)S(=O)(=O)c1ccc(Cl)c(NC(=O)COC(=O)/C=C/c2ccco2)c1 | 4.4 | 1.1 | 1.3 | 6.0 | 1.5 | .
CCN(CC)CCN(C)C1CCC(c2ccccc2)CC1 (configuration not stated) | -2.3 | 0.6 | -12.3 | -4.0 | -1.7 | .
CCCCNC(=O)Oc1c(Br)cc2sc(=O)oc2c1Br | -2.4 | 25.7* | 17.9 | -10.1 | -1.0 | 1.2
C#CCOCCOCCOCCNc1nc(N2CCN(C(=O)CCCCCCCCCCNC(=O)[C@H](CCC(=O)O)n3cc(CCCCCN)nn3)CC2)nc(N2CCN(C(=O)CCCCCCCCCCNC(=O)[C@@H]([C@H](C)O)n3cc(C)nn3)CC2)n1 | 7.0 | 2.2 | -1.9 | -4.6 | 1.1 | .
Cn1nccc1C(=O)Nc1ccc2c(c1)OCO2 | 2.5 | -0.3 | 0.6 | 2.7 | -3.0 | .
Cc1ccccc1NC1=C/C(=N\S(=O)(=O)c2cccs2)c2ccccc2C1=O | 19.5 | 40.5* | 33.4 | 29.6* | 4.8 | 59.9* | Fam108b ABPP HTS=60.0*
O=C(O)CCCN1C(=O)/C(=C\c2ccc(-c3nc4ccccc4s3)o2)SC1=S | 9.1 | 19.5* | 5.8 | -4.8 | 2.3 | 11.3
Cc1ccc2c3c(cccc13)-c1ccccc1C2=O | -6.1 | -6.0 | 19.6 | -3.2 | 6.5 | .
Cc1noc(C)c1CSCC(=O)N(C)CC(=O)Nc1ccccc1C(F)(F)F | 0.9 | . | 9.9 | 5.4 | 0.6 | .
Cc1ccc(SC2=C(Sc3ccc(C)cc3)C(=O)c3ccccc3C2=O)cc1 | 17.6 | 22.1* | 18.1 | 8.1 | 0.1 | 10.8
Cc1ccc2c(c1)C(=O)N(CCCCO)C2=O | 1.1 | 0.6 | -6.2 | 0.9 | -0.1 | .
NS(=O)(=O)c1ccc(N=Nc2c(-c3ccccc3)[nH]n(-c3nc(-c4ccccc4)cs3)c2=O)cc1 | -3.3 | 33.2* | 2.7 | 13.4 | 2.0 | 1.3
Cc1ccc(S(=O)(=O)N=C2C=C(Sc3ncn[nH]3)C(=O)c3ccccc32)c(C)c1 | . | . | . | . | . | . | Fam108b ABPP HTS=95.0*
O=[N+]([O-])c1cc(Cl)cc(C=NNC(=S)Nc2ccc(S(=O)(=O)N3CCOCC3)cc2)c1O | . | . | . | . | . | . | Fam108b ABPP HTS=0.0
COc1ccc(NC(=O)c2ccc(Cn3cc(Cl)cn3)cc2)cc1 | 6.3 | -6.4 | 2.7 | -3.8 | -0.9 | .
CCOC(=O)Cc1csc(NC(=O)c2sc3nc4c(C)cc(C)cc4cc3c2N)n1 | -2.6 | 23.2* | 20.9 | 85.9* | -9.2 | 3.9
COc1ccc(/C=N/NC(=O)c2cc3c(OC)ccc(OC)c3[nH]2)cc1O | 14.1 | 30.5* | 30.9 | 39.6* | 4.9 | 17.2
CCc1c(C(=O)Nc2ccc(OC)c(Cl)c2)[nH]c(C)c1C(C)=O | -7.2 | 19.0* | 28.2 | -4.2 | -14.2 | 39.5* | Fam108b ABPP HTS=0.0
SMILES | LYPLA2 inh | Fam108B counter | PREPL inh | PME-1 inh | LYPLA1 counter | Fam108b confirm | others
Fc1ccc2nc(Nc3nc4cc5c(cc4s3)OCO5)sc2c1 | -9.6 | 39.7* | 23.3 | 52.5* | -4.7 | 45.7* | Fam108b ABPP HTS=95.0*
O=C(O)CCC(=O)Nc1sc2c(c1C(=O)NC1CCCC1)CCCC2 | -0.4 | 3.7 | 3.1 | 8.0 | -2.3 | .
COc1ccc(-c2oc(NC(=O)CCl)c(C#N)c2-c2ccc(OC)cc2)cc1 | 8.3 | 22.4* | 13.2 | 41.9* | 3.4 | 33.7* | Fam108b ABPP HTS=20.0
COc1ccc(C(=O)NNC(=S)NC(=O)c2cccc([N+](=O)[O-])c2)cc1 | -4.5 | -0.8 | 7.0 | 1.8 | -0.1 | .
Cc1cc(=O)oc2cc(Oc3ncccc3[N+](=O)[O-])ccc12 | 5.7 | -3.4 | 3.9 | 2.7 | 5.8 | .
NS(=O)(=O)c1ccc(Nc2nc(-c3ccc(O)cc3O)cs2)cc1 | 0.0 | 22.6* | 17.0 | 11.8 | -9.3 | 98.6* | Fam108b ABPP HTS=35.0
CSCCCc1cn([C@@H](CO)C(=O)NCCCCCCCCCCC(=O)N2CCNCC2)nn1 | 2.0 | 3.6 | 8.1 | 3.4 | 4.9 | .
COc1cccc(C(=O)COc2cccc(NC(=O)c3cccc([N+](=O)[O-])c3)c2)c1 | -2.1 | 24.4* | -19.8 | 22.5 | -12.8 | 23.6*
Cc1ccc(CNC(=O)c2c(-c3ccccc3Cl)noc2C)cc1 | 1.6 | -2.5 | -3.9 | -2.7 | -3.6 | .
CC(C)(C)c1ccc(S(=O)(=O)N2CCN(Cc3cc4c(cc3O)OCO4)CC2)cc1 | 2.8 | . | -3.4 | 2.8 | 1.7 | .
COc1ccc(/C(C)=N/Nc2ccc(C(=O)O)cc2)c(OC)c1 | -1.8 | 1.2 | -6.5 | -5.8 | 0.9 | .
COc1ccc(/C=N/n2cnnc2)cc1COc1ccccn1 | 1.1 | 3.6 | 2.8 | 0.4 | -0.5 | .
CC1(C)Cc2nc(NC3CCCCC3)c(C#N)cc2CO1 | 3.2 | -3.7 | 4.7 | 8.4 | 5.3 | .
Cn1c(SCC(=O)N/N=C/c2ccc([N+](=O)[O-])s2)nnc1-c1ccccc1 | 12.8 | 20.9* | 28.1 | 10.6 | 0.1 | 10.1
COc1cc(-c2nc(-c3ccc4c(c3)-c3ccccc3S4(=O)=O)c(-c3ccccc3)[nH]2)cc(OC)c1O | -12.7 | 32.3* | 22.8 | 0.6 | -20.8 | 36.7* | Fam108b ABPP HTS=80.0*
O=C1C(Nc2ccccc2)=CC(=NS(=O)(=O)c2cccs2)c2ccccc21 | . | . | . | . | . | . | Fam108b ABPP HTS=0.0
CCc1ccc([C@@H]2CC=C(C(=O)O)[C@H](c3cccc(Cl)c3)N2S(=O)(=O)c2ccc(C)cc2)cc1 | -8.7 | -4.9 | -4.4 | -7.9 | -8.4 | .
O=C(Nc1ccc(-c2csc(Nc3ccccc3)n2)cc1)c1cc([N+](=O)[O-])cc(C(F)(F)F)c1 | -8.4 | 64.5* | 3.5 | 1.0 | -11.2 | 87.0* | Fam108b ABPP HTS=100.0*
COc1ccccc1OCC(=O)NCC1CCCN(Cc2cnn(C(C)C)c2)C1 (configuration not stated) | -1.1 | -0.8 | -2.1 | -2.9 | 2.2 | .
O=C(NCCc1ccc(Cl)cc1)C1CCCN1C(=O)Nc1ccccc1 (configuration not stated) | 3.0 | 30.5* | -2.7 | 3.8 | -0.1 | 3.4
COc1cc(/C=N/NC(=O)CCn2c3ccccc3c3ccccc32)ccc1O | -2.7 | 24.3* | 27.2 | 13.1 | -6.1 | 2.0

Source: PubChem
